The source made the active and inactive calls.
What was measured:
Albumin (Bos taurus) = Albumin (Bos taurus) (UniProt P02769); test: compounds binding labelled BSA control protein – biochemical, small-molecule microarray, Alexa647 label, 635/667 nm fluorescence, artefact control for SMM control protein annotation, profiling panel (AID 1118); conditions: BSA-A647 binding, fluorescence 635 nm, higher = more signal;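 note: score merges 667 nm emission intensity and signal-to-noise per printed compound spot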
Albumin (Bos taurus), sequence (P02769 whole entry, looked up): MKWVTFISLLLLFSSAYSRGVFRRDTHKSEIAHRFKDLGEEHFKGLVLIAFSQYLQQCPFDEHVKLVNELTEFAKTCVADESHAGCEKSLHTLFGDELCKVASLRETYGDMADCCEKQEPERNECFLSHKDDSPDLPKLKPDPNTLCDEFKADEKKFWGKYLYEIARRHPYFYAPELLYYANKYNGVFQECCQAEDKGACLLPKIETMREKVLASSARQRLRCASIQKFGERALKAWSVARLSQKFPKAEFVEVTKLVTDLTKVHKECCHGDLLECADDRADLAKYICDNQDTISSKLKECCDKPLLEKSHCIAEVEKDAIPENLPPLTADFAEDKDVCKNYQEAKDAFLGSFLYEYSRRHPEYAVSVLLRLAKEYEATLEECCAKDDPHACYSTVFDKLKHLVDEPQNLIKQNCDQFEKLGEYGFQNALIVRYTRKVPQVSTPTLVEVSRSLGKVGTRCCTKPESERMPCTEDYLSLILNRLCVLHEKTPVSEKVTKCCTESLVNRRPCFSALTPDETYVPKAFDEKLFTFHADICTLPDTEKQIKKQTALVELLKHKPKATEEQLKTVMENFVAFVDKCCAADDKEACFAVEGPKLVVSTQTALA

[1] = probe aXIP binding to arrayed compounds – biochemical, NeuroSMM set, 635/667 nm fluorescence, primary screen (AID 1119); conditions: small-molecule microarray, higher = more signal, called active from +8 up or from −8 down;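 note: probe is the protein aXip251-270 applied at 1 µg/mL to compound-printed slides; binding of probe to printed compounds measured as 667 nm fluorescence plus signal to noise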
[2] = probe aNOTCH3 binding on compound microarray – biochemical, small-molecule microarray, 635/667 nm fluorescence, primary screen (AID 1120); conditions: higher = more signal;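 note: probe is a biotin-tagged antibody raised against NOTCH3 rather than NOTCH3 protein; score merges spot fluorescence near 667 nm with spot signal to noise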
[3] = probe aNOTCH2 binding on compound microarray – biochemical, small-molecule microarray, 635/667 nm fluorescence, primary screen (AID 1121); conditions: higher = more signal;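 note: score merges feature fluorescence read at 667 nm with its signal to noise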
[4] = biological target: Carbonic anhydrase 2 (Homo sapiens) (UniProt P00918); test: compounds binding carbonic anhydrase 2 – biochemical, small-molecule microarray, Alexa647-labelled CAII, profiling panel (AID 1122); conditions: CAII-A647 binding fluorescence, higher = more signal
[5] = COS7 lysate on small-molecule microarray, probe aHis, 635 nm (AID 1123); conditions: COS7 cell lysate, fluorescence, higher = more signal;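 note: z-score combines 667nm fluorescence intensity with signal-to-noise per printed compound spot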
[6] = probe aLAP1 signal on lysate-treated microarray – cell lysate, small-molecule microarray, COS7 lysate, primary screen (AID 1124); conditions: probe aLAP1, fluorescence, higher = more signal;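 note: lysate comes from COS7 cells expressing LAP1 and is applied at 0.3 µg/mL; score merges spot fluorescence near 667 nm with signal-to-noise over triplicate slides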
Sam68 (KHDRBS1) = test: compounds binding KHDRBS1 protein – biochemical, small-molecule microarray, 635 nm fluorescence, primary screen (AID 1125); conditions: higher = more signal;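 note: score merges 667 nm channel intensity with signal to noise over triplicate slides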
[7] = test system: Chordin-like protein 2 (CHRDL2); test: compounds binding chordin-like 2 – biochemical, small-molecule microarray, 635 nm fluorescence, primary screen (AID 1126); conditions: fluorescence 635 nm, higher = more signal;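 note: printed compound slides probed with Chrdl2 protein at 4 µg/mL for 1 h at 4 C; score merges 667 nm emission intensity with signal to noise over three replicate slides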
[8] = biological target: Concanavalin-A (Canavalia ensiformis) (UniProt P02866); test: compounds binding concanavalin A lectin – biochemical, small-molecule microarray, Alexa647 label, 635 nm, artefact control for SMM control protein annotation, primary screen (AID 1127); conditions: ConA-A647 binding fluorescence, higher = more signal;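 note: z combines 667 nm emission intensity with signal-to-noise across three replicate slides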
Concanavalin-A (Canavalia ensiformis), sequence (P02866 whole entry, looked up): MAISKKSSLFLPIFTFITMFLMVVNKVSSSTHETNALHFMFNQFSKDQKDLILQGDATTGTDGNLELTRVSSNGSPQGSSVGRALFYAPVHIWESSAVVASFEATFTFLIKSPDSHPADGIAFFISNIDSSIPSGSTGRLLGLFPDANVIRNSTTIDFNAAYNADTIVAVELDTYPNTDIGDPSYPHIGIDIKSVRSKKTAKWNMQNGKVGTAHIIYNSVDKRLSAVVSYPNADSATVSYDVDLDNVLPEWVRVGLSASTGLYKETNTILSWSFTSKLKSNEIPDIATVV

[9] = compounds binding Alexa647 anti-His antibody – biochemical, small-molecule microarray, 635 nm fluorescence, artefact control for SMM control protein annotation, primary screen (AID 1128); conditions: higher = more signal;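 note: score merges feature fluorescence with signal-to-noise for each printed compound spot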
[10] = test system: Human papillomavirus type 1a E7 protein (residues 1-88); test: HPV1a E7 small-molecule binders, primary screen, biochemical, small-molecule microarray, residues 1-88, 635 nm (AID 1129); conditions: small-molecule microarray binding, fluorescence 635 nm; higher = more signal
[11] = biological target: Focal adhesion kinase 1 (Homo sapiens) (UniProt Q05397); test: PTK2 protein binding on printed compound slides – biochemical, small-molecule microarray, 635/667 nm fluorescence, BSA, DTT, primary screen (AID 1130); conditions: 635 nm fluorescence, higher = more signal;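 note: composite of spot emission at 667 nm and signal to noise over triplicate slides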
Focal adhesion kinase 1 (Homo sapiens), sequence (Q05397 whole entry, looked up): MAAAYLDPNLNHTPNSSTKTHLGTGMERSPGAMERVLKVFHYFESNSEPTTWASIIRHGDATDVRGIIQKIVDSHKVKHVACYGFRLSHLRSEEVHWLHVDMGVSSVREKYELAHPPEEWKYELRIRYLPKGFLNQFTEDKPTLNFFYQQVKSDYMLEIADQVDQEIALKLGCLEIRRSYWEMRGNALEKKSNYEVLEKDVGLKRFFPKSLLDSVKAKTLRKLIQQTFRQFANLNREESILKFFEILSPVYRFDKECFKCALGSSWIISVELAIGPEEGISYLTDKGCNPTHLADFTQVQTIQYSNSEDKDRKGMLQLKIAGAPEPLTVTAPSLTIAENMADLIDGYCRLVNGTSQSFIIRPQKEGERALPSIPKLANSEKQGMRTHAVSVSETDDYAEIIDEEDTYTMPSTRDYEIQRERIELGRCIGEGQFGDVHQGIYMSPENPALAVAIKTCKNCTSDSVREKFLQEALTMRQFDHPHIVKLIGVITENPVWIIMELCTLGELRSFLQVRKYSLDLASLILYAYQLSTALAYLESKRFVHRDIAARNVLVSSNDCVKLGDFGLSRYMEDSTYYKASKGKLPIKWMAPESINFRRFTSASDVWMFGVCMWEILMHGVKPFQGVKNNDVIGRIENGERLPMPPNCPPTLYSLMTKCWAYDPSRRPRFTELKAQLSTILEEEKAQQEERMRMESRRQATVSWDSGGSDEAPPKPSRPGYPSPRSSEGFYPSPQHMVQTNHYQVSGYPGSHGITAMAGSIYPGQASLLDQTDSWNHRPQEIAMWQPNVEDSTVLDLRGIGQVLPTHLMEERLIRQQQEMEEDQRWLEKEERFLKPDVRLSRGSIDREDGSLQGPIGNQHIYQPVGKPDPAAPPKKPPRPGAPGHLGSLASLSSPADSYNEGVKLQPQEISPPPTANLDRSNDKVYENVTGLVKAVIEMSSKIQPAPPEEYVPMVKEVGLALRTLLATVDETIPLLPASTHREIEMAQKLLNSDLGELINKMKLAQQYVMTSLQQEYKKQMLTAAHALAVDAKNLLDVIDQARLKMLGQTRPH

[12] = test system: Fibrinogen (Alexa647-labelled); test: Alexa647-fibrinogen binding to printed small molecules – biochemical, small-molecule microarray, 635/667 nm fluorescence, artefact control for SMM control-protein annotation, profiling panel (AID 1131); conditions: fibrinogen-A647 binding fluorescence, higher = more signal;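 note: z-score merges 667 nm fluorescence with per-spot signal-to-noise over triplicate slides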
[13] = biological target: Follistatin (Homo sapiens) (UniProt P19883); test: FST protein binding to printed compounds – biochemical, small-molecule microarray, 635/667 nm fluorescence, primary screen (AID 1132); conditions: 635 nm fluorescence, higher = more signal
Follistatin (Homo sapiens), sequence (P19883 whole entry, looked up): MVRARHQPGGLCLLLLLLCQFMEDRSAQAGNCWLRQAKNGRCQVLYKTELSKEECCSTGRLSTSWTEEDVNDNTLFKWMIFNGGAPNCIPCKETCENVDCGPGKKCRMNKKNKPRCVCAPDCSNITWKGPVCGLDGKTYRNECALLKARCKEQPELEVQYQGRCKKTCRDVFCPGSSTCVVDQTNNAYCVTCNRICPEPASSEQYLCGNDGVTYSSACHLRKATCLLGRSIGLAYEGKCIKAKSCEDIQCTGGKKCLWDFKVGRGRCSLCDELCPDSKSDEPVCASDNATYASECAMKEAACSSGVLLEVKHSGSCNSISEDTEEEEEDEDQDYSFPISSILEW

[14] = biological target: Fibroblast growth factor 2 (Homo sapiens) (UniProt P09038); test: basic fibroblast growth factor binding to printed compounds – biochemical, small-molecule microarray, 635/667 nm fluorescence, primary screen (AID 1133); conditions: FGF2, fluorescence 635/667, higher = more signal
Fibroblast growth factor 2 (Homo sapiens), sequence (P09038 whole entry, looked up): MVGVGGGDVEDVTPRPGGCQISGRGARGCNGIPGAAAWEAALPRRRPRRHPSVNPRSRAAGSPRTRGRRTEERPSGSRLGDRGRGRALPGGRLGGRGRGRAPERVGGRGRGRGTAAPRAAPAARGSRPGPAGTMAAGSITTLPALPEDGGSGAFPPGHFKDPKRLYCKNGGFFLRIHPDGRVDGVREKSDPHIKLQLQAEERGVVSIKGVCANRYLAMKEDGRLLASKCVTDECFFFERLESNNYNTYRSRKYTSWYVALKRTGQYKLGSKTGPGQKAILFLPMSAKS

[15] = JC-1 mitochondrial potential readout, lung cancer cells – cell-based, A549, JC-1 fluorescence, basal, 24 h, 100 nL, profiling panel (AID 1138); conditions: higher = more signal;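 note: A549 lung adenocarcinoma cells under basal conditions with no added stimulus; test concentration not given here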
Lefty1 = Lefty1 protein binding to printed compounds – biochemical, small-molecule microarray, 635/667 nm fluorescence, primary screen (AID 1139); conditions: fluorescence 635/667, higher = more signal
[16] = test system: wheat germ agglutinin (Triticum aestivum), Alexa647-labelled; test: Alexa647-WGA lectin binding to printed small molecules – biochemical, small-molecule microarray, 635/667 nm fluorescence, artefact control for SMM control-protein annotation, profiling panel (AID 1140); conditions: WGA-A647 binding, 635 nm fluorescence, higher = more signal;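 note: score merges 667 nm feature emission with signal to noise over triplicate slides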
[17] = biological target: Luciferin 4-monooxygenase (Photinus pyralis) (UniProt P08659); test: inhibition of purified Photinus pyralis luciferase – biochemical, luminescence, purified enzyme, 2006 set, primary screen (AID 1141); conditions: purified firefly luciferase, SteadyGlo luminescence, 30 min; higher = more signal, called active from +8 up or from −8 down;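 note: cell-free assay with purified firefly luciferase at 100 ng per well in PBS; test concentration not given here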
Luciferin 4-monooxygenase (Photinus pyralis), sequence (P08659 whole entry, looked up): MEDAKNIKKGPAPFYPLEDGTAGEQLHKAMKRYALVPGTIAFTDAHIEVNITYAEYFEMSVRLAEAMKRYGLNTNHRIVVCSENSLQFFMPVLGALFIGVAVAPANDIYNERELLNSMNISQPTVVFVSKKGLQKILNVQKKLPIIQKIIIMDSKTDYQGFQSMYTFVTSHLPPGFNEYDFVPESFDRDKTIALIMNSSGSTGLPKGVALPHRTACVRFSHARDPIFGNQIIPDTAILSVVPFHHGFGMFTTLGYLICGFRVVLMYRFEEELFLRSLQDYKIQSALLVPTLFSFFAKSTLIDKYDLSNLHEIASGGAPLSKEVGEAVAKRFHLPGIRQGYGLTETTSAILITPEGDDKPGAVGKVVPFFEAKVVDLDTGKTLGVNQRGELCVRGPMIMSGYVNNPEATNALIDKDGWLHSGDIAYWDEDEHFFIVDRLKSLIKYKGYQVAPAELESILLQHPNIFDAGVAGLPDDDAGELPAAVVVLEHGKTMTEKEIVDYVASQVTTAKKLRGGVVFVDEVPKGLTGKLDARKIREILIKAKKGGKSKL

SMILES | composite z-score (Albumin (Bos taurus)) | composite Z-score [1] | composite z-score [2] | composite z-score [3] | composite z-score [4] | composite z-score [5] | composite z-score [6] | composite z-score (Sam68 (KHDRBS1)) | composite z-score [7] | composite z-score [8] | composite z-score [9] | composite z-score [10] | composite z-score [11] | composite z-score [12] | composite z-score [13] | composite z-score [14] | z-score [15] | composite z-score (Lefty1) | composite z-score [16] | z-score [17]
COCCOC(=O)N1C(=O)[C@@]2(c3cc(C#CCC(C(=O)OC)C(=O)OC)ccc31)[C@H](c1ccc(OCCO)cc1)N1[C@H](c3ccccc3)[C@H](c3ccccc3)OC(=O)[C@H]1[C@@H]2C(=O)N1CCN(c2ncccn2)CC1 | 0.758 | -0.341 (inactive) | 0.196 | -0.14 | 0.35 | 2.33 | 0.265 | 1.29 | 0.293 | 1.1 | 1.94 | 1.25 | -0.0555 | 0.947 | 1.36 | 1.23 | -1.48 | 1.29 | 0.939 | -0.506 (inactive)
[N-]=[N+]=NCc1ccccc1C[C@@]1(C(=O)NCCN2CCOCC2)N=C(c2ccc(OCCCO)cc2)O[C@@H]1c1ccccc1N=[N+]=[N-] | 0.678 | 0.653 (inactive) | 0.163 | -0.116 | 0.419 | 1.6 | 0.276 | 1.3 | -0.396 | 1.09 | 1.4 | 1.19 | 1.05 | 0.957 | 0.423 | -0.498 | -0.183 | -0.165 | 0.963 | -5.91 (inactive)
Cc1ccc(S[C@]2(C(=O)NCC(F)(F)F)CC(=O)N(Cc3ccccc3)[C@@H]2c2ccc(CO)cc2)cc1 | -0.597 | 0.363 (inactive) | -0.115 | -0.119 | 0.699 | 0.973 | -0.0477 | 0.619 | -1.23 | -0.643 | -0.951 | 0.389 | -0.0414 | -1.16 | -0.739 | -0.683 | -0.483 | -0.758 | -0.693 | 0.519 (inactive)
CC(C)(C)OC(=O)CC[C@]1(C(=O)O)N=C(c2ccc(OCCCO)cc2)O[C@H]1c1ccccc1CN=[N+]=[N-] | 0.472 | -0.209 (inactive) | 0.0165 | 0.0264 | 0.917 | 0.811 | 0.383 | 0.0075 | -0.237 | -0.192 | 0.401 | 0.251 | -0.171 | -0.0709 | 0.467 | 0.13 | 0.902 | -0.482 | 0.393 | -2.06 (inactive)
CCCNC(=O)[C@@]1(c2ccc([N+](=O)[O-])cc2)CC(=O)N(C2CCCCC2)[C@@H]1c1ccc(CO)cc1I | 0.529 | 0.116 (inactive) | -0.0328 | -0.0635 | 0.71 | 1.73 | 0.521 | 1.25 | -0.0452 | 1.07 | 2.18 | 0.949 | 0.178 | 0.34 | 1.21 | 1.52 | 1.4 | 1.01 | 1.1 | -0.424 (inactive)
CC(C)CNC(=O)[C@@H]1c2ccccc2C(=O)N(Cc2cc(F)cc(C(F)(F)F)c2)[C@H]1c1ccc(CO)cc1 | 0.382 | -0.161 (inactive) | 0.0628 | -0.0486 | 0.411 | 1.07 | 0.333 | 0.603 | -0.182 | 0.0535 | 0.437 | 0.538 | 0.0403 | 0.626 | 1.02 | 0.721 | 2.47 | -0.0543 | 0.042 | -1.38 (inactive)
COCCCNC(=O)[C@]1(CCC(=O)OC(C)(C)C)N=C(c2ccc(OCCCO)cc2)O[C@@H]1c1ccccc1 | 0.968 | 0.977 (inactive) | 0.246 | 0.221 | 0.871 | 3.17 | 0.62 | 0.881 | -0.0833 | -0.354 | 3.52 | 1.26 | 0.807 | 0.272 | 1.21 | -0.0959 | 0.229 | -0.989 | 1.12 | -0.127 (inactive)
COc1ccccc1CN1C(=O)c2ccccc2[C@@H](C(=O)NC(C)C)[C@@H]1c1ccc(CO)cc1 | -0.374 | -0.0458 (inactive) | 0.338 | 0.103 | 0.535 | 2.32 | 1.03 | 1.33 | 0.565 | 1.16 | 1.73 | 1.15 | 0.476 | 1.01 | 1.33 | 1.32 | 1.43 | 0.456 | 0.112 | -0.586 (inactive)
COc1ccc([Si](C)(C)[C@H]2[C@H](CCn3cc([C@H](O)c4ccccc4)nn3)O[C@@]3(C(=O)N(Cc4ccc(N5CCC5=O)cc4)c4ccccc43)[C@@H]2C)cc1 | 0.0383 | -0.128 (inactive) | -0.0647 | -0.167 | 0.0133 | 0.418 | 0.142 | 0.654 | 0.786 | 0.672 | 0.814 | 0.578 | -0.441 | -0.116 | 1.25 | 1.47 | 0.527 | 1.18 | 0.264 | 0.465 (inactive)
O=C1O[C@@H](c2ccccc2)[C@@H](c2ccccc2)N2[C@@H](c3ccccc3OCCO)[C@]3(C(=O)Nc4ccc(C#CCCO)cc43)[C@@H](C(=O)N3CCN(c4ncccn4)CC3)[C@H]12 | 0.717 | 1.37 (inactive) | 0.0208 | -0.0811 | 0.298 | 2.09 | 0.176 | 1.19 | 0.0179 | 1.12 | 1.72 | 1.19 | 0.747 | 0.946 | 0.389 | -0.0344 | 0.679 | 0.081 | 0.65 | 0.27 (inactive)

Source: PubChem BioAssay
